Screens (PubChem BioAssay)
Only some compounds are listed: those with a hit (about 3.1% of all), similar ones and a draw of the others.
SSB-PriA inh: inhibitors of Klebsiella pneumoniae PriA binding to SSB C-terminal tail, primary screen, biochemical, AlphaScreen | PriA–SSB C-terminal tail interaction (Klebsiella pneumoniae) | 0.6% of 430,000 active | AlphaScreen SSBct-PriA binding, biotinylated peptide | inhibition, % at 33 µM; in the data active = inhibition mostly above about 37%, no sharp cut-off; inactive = mostly below about 20%
BoNT A protease: BoNT/A light chain protease inhibitors, primary screen, biochemical, flow cytometry, MLPCN library | multiplex microsphere protease substrate cleavage | Botulinum neurotoxin type A light chain protease (Clostridium botulinum A str. ATCC 3502) | inhibition, % at 10 µM | 0.17% of 360,000 active
Bead autofluor: flagged as autofluorescent in microsphere protease counterscreen; fluorescence intensity (no concentration beside the values); 3.1% of 360,000 active; AID 624483; compound autofluorescence counterscreen, microsphere flow cytometry; hits give high values; in the data active = fluorescence intensity above about 16000; inconclusive = no clear call, values can overlap the other calls
Anthrax LF inh2: Bacillus anthracis LF protease inhibitors, primary screen, biochemical, multiplex microsphere, MLPCN library; multiplex microsphere protease cleavage assay; inhibition, % at 10 µM; 0.12% of 360,000 active
Target sequence (P15917 whole entry, looked up): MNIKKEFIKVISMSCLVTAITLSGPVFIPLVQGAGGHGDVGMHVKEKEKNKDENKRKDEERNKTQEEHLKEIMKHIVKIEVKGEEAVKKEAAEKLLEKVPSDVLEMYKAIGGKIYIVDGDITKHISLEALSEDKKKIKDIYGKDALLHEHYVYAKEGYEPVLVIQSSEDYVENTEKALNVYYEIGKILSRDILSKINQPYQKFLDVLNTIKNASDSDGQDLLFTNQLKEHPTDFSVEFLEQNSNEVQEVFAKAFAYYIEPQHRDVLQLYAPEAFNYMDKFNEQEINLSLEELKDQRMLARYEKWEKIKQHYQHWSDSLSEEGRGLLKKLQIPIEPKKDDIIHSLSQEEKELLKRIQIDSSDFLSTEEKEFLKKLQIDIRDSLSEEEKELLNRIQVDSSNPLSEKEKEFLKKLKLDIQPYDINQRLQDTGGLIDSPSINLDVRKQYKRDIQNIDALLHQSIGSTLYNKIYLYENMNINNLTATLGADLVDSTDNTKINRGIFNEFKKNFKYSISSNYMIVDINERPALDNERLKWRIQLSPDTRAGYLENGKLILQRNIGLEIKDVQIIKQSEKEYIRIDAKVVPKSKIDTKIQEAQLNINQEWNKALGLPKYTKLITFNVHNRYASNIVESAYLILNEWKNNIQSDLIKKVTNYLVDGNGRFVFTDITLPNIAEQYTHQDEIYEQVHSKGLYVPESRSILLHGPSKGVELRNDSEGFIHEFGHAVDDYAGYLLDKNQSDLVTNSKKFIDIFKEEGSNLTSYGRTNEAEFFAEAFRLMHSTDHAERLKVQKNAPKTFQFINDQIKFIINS
BoNT-F LC inh: BoNT/F light chain protease inhibitors, primary screen, biochemical, flow cytometry, MLPCN library. Botulinum neurotoxin type F light chain protease (Clostridium botulinum). Multiplex microsphere protease cleavage assay. inhibition, % at 10 µM. 0.22% of 360,000 active. AID 588497, 2011; in the data active = inhibition above about 35%, passing the limit was not always enough; inconclusive = no clear call, values can overlap the other calls
A number is an active result; n = inactive; u = inconclusive; x = no result shown; ! = not confirmed by another sample. Rule as the data show it, unless noted: active = inhibition above about 30%; inconclusive = no clear call, values can overlap the other calls; inactive = below that.

SMILES	SSB-PriA inh	BoNT A protease	Bead autofluor	Anthrax LF inh2	BoNT-F LC inh
Cc1ccc(C)c(NC(=S)NNC(=O)c2csc(C(C)C)c2)c1	n	n	22879	n	n
CCOc1ccc(Cl)cc1CSc1n[nH]c(CC)n1	n	n	22875	n	n
C=C1CC(C)OC(c2ccccc2OCC(O)CN2CCCCC2)C1 (stereo not given)	n	u	21660	n	n
O=C(NCC1CCN(c2cnccn2)CC1)C(=O)Nc1cc(F)ccc1F	n	x	x	x	x
COc1ccc(OC)c(C(=O)COC(=O)c2c(OC)cccc2OC)c1	n	n	n	n	n
CC(C)Sc1n[nH]c(=O)n1-c1cccc(C(F)(F)F)c1	n	u	n	n	u
COc1ccccc1OCc1nc2ccccc2[nH]1	n	n	17050	n	n
COC(=O)c1cc2c(-c3ccccc3)c(C)c3ccccn3c-2c1C(=O)OC	66	n	n	n	n
COc1ccc(NC(=S)NCc2ccccn2)cc1OC	n	n	n	n	n
Nc1ccc2c(c1)CCC(=O)N2	n	x	x	x	x
CN1C(=O)CC(NNC(=O)c2ccc(Cl)cc2)C1=O (stereo not given)	n	n	22298	n	n
O=C(NCC1CCN(C(=O)Nc2ccc(F)cc2)CC1)C(=O)Nc1cc2c3c(c1)CC(=O)N3CCC2	n	x	x	x	x
O=C(CSc1ncnc2scc(-c3ccc(Cl)cc3)c12)c1ccc2c(c1)OCO2	n	x	x	x	x
Cc1ccc(N2CCN(S(=O)(=O)c3ccccc3)CC2)cc1Cl	n	x	x	x	x
Cc1ccc(Cn2ccc(NC(=O)c3cc(-c4cccs4)on3)n2)cc1	n	n	25079	n	n
CCN(CCNC(=O)C1CCCN(Cc2nc(-c3ccc(OC)cc3)oc2C)C1)c1ccccc1 (stereo not given)	48	n	21170	n	n
O=C(NCCn1ncccc1=O)NCc1ccccc1	n	x	x	x	x
CC(=O)OCCC1S/C(=N\N=C\c2ccco2)NC1=O (stereo not given)	n	x	x	x	x
O=C(Nc1nc(-c2ccccn2)cs1)c1ccc(I)cc1	n	x	x	x	x
CCCN1CCCc2cc(CCNC(=O)C(=O)Nc3cc(C)ccc3C)ccc21	n	x	x	x	x
O=C1c2ccccc2C(=O)N1CCc1nc(-c2ccncc2)no1	n	n	19470	n	n
Cc1cccc(CN2CCN(c3ccccn3)CC2)c1	n	u	23318	n	n
O=C1CCC(=O)N1OCCCCOc1ccccc1	n	n	n	n	n
O=c1cccnn1CCNS(=O)(=O)c1ccc2c(c1)OCCO2	n	x	x	x	x
O=C(CSc1nc2ccccc2[nH]1)c1ccc(F)cc1	n	x	x	x	x
SMILES	SSB-PriA inh	BoNT A protease	Bead autofluor	Anthrax LF inh2	BoNT-F LC inh
O=C(c1ccc2ccccc2c1)N1CCC(c2nc3ccccc3[nH]2)CC1	n	x	x	x	x
COc1ccc(-n2nnnc2SCC(=O)Nc2ccc(OC)cc2OC)cc1	n	n	n	n	u
Cc1ccccc1OCC(=O)OCC(=O)c1ccc(OC(=O)c2ccccc2)cc1	67	n	n	n	n
Cc1ccc(C)c(Nc2nc(NCc3ccc4c(c3)OCO4)nc3nccnc23)c1	n	x	x	x	x
CN(Cc1c(C(=O)NN=Cc2ccccc2)nnn1-c1nonc1N)c1ccccc1	n	x	x	x	x
COc1ccc(CC(=O)Nc2c3c(nn2-c2ccccc2C)CS(=O)C3)cc1 (stereo not given)	n	n	20787	n	n
CCc1cc2c(=O)[nH]c(N3CCCC3)nc2s1	n	n	n	n	n
CSCC[C@H](NC(=O)OC(C)(C)C)c1nnc(SCC(N)=O)o1	n	n	n	n	n
CN(C)S(=O)(=O)c1cccc(NC(=O)COC(=O)c2cc3ccccc3oc2=O)c1	n	n	n	n	n
CNC(=O)C(C)NS(=O)(=O)c1ccc(F)cc1 (stereo not given)	n	n	21451	n	n
O=C(NCc1cccnc1)Nc1cccc(Cl)c1	n	n	n	n	n
COc1ccc(NC2=Nc3ccccc3N3C2=Nc2c(c(C)nn2-c2ccc(C)cc2)C3c2cccnc2)cc1 (stereo not given)	n	u	n	60	44
O=C(Cc1ccccc1)N1CCCC(c2nc(-c3cccs3)no2)C1 (stereo not given)	n	n	23522	n	n
COc1ccc(C=Nn2c(C)nnc2C)c(OC)c1OC	n	x	x	x	x
Cc1ccc(C(=O)Nc2ccc(S(=O)(=O)N3CCC(c4nc5ccccc5[nH]4)CC3)cc2)cc1C	n	x	x	x	x
O=C(OCc1cc(-c2cccs2)on1)c1cc(=O)c2ccccc2o1	n	x	x	x	x
COc1ccc(-c2c3c(nc4sc(C(=O)NC[C@H]5CCCO5)c(N)c24)CC(C)(C)CC3=O)cc1	n	x	x	x	x
Cc1ccccc1OCCN1C(=O)NC2(CCc3ccccc32)C1=O (stereo not given)	n	n	20031	n	n
CC(C)N1C2OC(C3OC4C(O3)N(C(C)C)S(=O)(=O)N4C(C)C)OC2N(C(C)C)S1(=O)=O (stereo not given)	n	n	23341	n	n
O=C1CCC(C(=O)N2CCc3nc4ccc(Cl)cn4c(=O)c3C2)=NN1	n	x	x	x	x
O=S(=O)(c1cccs1)N1CCN(C[C@H](O)c2cccs2)CC1	n	x	x	x	x
O=C(COc1ccc(S(=O)(=O)NC2CCCCC2)cc1Cl)Nc1ccc2c(c1)OCO2	n	n	25024	n	n
CCOC(=O)C(=N/O)/C(C)=N/NC(C)=O	x	n	n	n	46
Cc1ccc(S(=O)(=O)N(CC(=O)N/N=C/c2ccco2)Cc2ccccc2)cc1	x	u	22458	n	n
CC(C)Cn1cc(C(=O)N2CCN(c3ccccn3)CC2)c2c3ccccc3n(C)c2c1=O	n	n	16320	n	n
SMILES	SSB-PriA inh	BoNT A protease	Bead autofluor	Anthrax LF inh2	BoNT-F LC inh
O=C(Cn1c(C(=O)NCCCN2CCOCC2)cc2sccc21)c1ccccc1	n	n	24194	n	n
Cc1nc(-c2cccnc2)sc1C(=O)Nc1cccc(C(F)(F)F)c1	n	u	22572	n	n
Cc1ccc(N2CC(NC(=O)N3CCC4(CC3)OCCO4)CC2=O)cc1C (stereo not given)	n	x	x	x	x
CN1CCN(C(=O)c2cccc(-c3cc(O)c4ncccc4c3)c2)CC1	n	n	n	n	n
COc1ccc(NC(=O)CN2C(=O)C(C)Oc3ccc(C)cc32)cc1 (stereo not given)	n	n	n	n	u
O=C(Nc1cc(C(F)(F)F)ccc1N1CCOCC1)c1ccc2ccccc2n1	n	n	19909	n	n
Cn1cccc1CNCc1ccccc1Cl	n	n	18677	n	n
COc1ccc(NC(=O)c2c(C(F)(F)F)nn(C)c2SCc2ccccc2)cc1	n	n	16890	n	n
Fc1ccccc1N1CCN(Cc2ccc3c(c2)OCO3)CC1	n	n	21279	n	n
COc1ccc(NS(=O)(=O)c2nnc(NC(=O)c3ccccc3F)s2)cc1	100	n	n	n	n
CCOC(=O)C1CCN(C(=S)Nc2cccc(C)c2)CC1	n	n	n	n	n
CCc1ccc(NC(=O)CSc2ncc(S(=O)(=O)c3ccc(C)cc3C)c(=O)[nH]2)cc1	69	x	x	x	x
COc1ccc(C(=O)Nc2c(Cl)cc(Cl)cc2C(=O)NCCN2CCOCC2)cc1	n	u	21881	n	n
